Experiment [1] is described as follows: antimalarial activity against Dd2 strain (AID 2302;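 active = growth inhibition above 50% at the single 2 µM test dose, taken to imply half-maximal potency below 2 µM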;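 also: 0% = DMSO untreated growth and 100% = chloroquine plus artemisinin killed control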). Particulars: P. falciparum Dd2 in RBCs, LDH growth readout, 72 h; at 2 µM; hits give high values.
Experiment [2] can be described thus: human hepatoma cell viability loss – ATP luminescence, cytotoxicity control for P. falciparum antimalarial project, primary screen (AID 2303;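 active = inhibition above 50%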;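 also: 0% = DMSO wells and 100% = digitonin-killed cells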). Particulars: HepG2 viability, 24-48 h, at 10 µM, hits give high values.
Experiment [3] has as its target L-lactate dehydrogenase (Plasmodium falciparum (isolate CDC / Honduras)) (UniProt Q27743). The experiment can be described thus: PfLDH activity inhibition – cell lysate, 3D7 strain, counter-screen for P. falciparum growth inhibition project (AID 2304).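 Also: 0% = vehicle and 100% = reference inhibitor.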 Particulars: P. falciparum 3D7 crude extract, LDH APAD/NBT absorbance; at 2 µM; hits give high values. In general terms: Counterscreens check selectivity or assay interference.

A short description of experiment [4]: inhibition of 3D7 malaria parasite growth – strain 3D7 (AID 2306).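 Also: 0% = DMSO wells and 100% = chloroquine plus artemisinin control wells.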 Particulars: P. falciparum 3D7 erythrocytic growth, LDH absorbance, 72 h; at 2 µM; hits give high values.
The target of experiment [5] is Calcium-dependent protein kinase 1 (Plasmodium falciparum (isolate 3D7)) (UniProt P62344). The experiment can be described thus: PfCDPK1 kinase inhibitors, biochemical, TCAMS library (AID 1159585; cut-off not given, nearly all actives have IC50 up to about 0.98 µM;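 also: inhibitors leave more ATP so luminescence rises with inhibition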). The settings on record: recombinant PfCDPK1, Kinase-Glo ATP depletion luminescence. (Kinase-Glo measures the ATP left after a reaction by luminescence.)
Chain of Calcium-dependent protein kinase 1 (Plasmodium falciparum (isolate 3D7)) (P62344 whole entry, looked up): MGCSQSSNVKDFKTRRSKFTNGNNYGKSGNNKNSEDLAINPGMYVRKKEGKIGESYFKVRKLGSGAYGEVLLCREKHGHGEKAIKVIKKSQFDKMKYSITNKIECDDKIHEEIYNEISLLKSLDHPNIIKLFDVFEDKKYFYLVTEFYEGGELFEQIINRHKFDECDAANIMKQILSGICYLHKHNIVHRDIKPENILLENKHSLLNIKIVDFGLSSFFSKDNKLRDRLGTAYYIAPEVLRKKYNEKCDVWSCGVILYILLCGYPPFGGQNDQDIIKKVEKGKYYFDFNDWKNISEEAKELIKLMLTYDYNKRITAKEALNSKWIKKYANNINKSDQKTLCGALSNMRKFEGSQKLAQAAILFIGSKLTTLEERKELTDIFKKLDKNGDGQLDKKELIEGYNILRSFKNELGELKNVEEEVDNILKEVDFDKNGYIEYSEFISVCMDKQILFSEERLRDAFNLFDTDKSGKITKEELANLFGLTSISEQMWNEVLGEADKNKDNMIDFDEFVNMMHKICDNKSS
Experiment [6] has as its target Plasmodium falciparum protein kinase 6 (PK6, PF3D7_1337100) (UniProt Q8IDW1). The experiment can be described thus: PfPK6 kinase inhibitors, biochemical, TCAMS library (AID 1159586). Particulars: recombinant PfPK6, Kinase-Glo ATP depletion luminescence.
For experiment [7], the target named is Protein kinase 7 (PK7), Plasmodium falciparum 3D7 (PF3D7_0213400) (UniProt Q7YTF7). Briefly: inhibition of Plasmodium PK7 catalytic activity – biochemical, TCAMS antimalarial set, Kinase-Glo luminescence (AID 1159587). Particulars: recombinant PfPK7, Kinase-Glo ATP depletion luminescence.
Chain of Protein kinase 7 (PK7), Plasmodium falciparum 3D7 (PF3D7_0213400) (Q7YTF7 1-343): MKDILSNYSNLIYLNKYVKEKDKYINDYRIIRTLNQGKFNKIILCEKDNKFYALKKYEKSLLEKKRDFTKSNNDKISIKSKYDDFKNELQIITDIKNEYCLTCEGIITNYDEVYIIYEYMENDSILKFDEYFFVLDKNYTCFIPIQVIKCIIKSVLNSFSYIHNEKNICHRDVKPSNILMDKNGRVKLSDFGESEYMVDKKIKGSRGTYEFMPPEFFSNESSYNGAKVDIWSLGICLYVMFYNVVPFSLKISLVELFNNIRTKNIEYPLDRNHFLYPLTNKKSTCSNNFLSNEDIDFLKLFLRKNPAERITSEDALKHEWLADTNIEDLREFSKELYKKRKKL
Experiment [8] deals with Calcium-dependent protein kinase 4 (Plasmodium falciparum (isolate 3D7)) (UniProt Q8IBS5). Briefly: PfCDPK4 kinase inhibitors, biochemical, TCAMS library (AID 1159588; cut-off not given, nearly all actives have IC50 up to about 0.91 µM). Particulars: recombinant PfCDPK4, Kinase-Glo ATP depletion luminescence.
Chain of Calcium-dependent protein kinase 4 (Plasmodium falciparum (isolate 3D7)) (Q8IBS5 whole entry, looked up): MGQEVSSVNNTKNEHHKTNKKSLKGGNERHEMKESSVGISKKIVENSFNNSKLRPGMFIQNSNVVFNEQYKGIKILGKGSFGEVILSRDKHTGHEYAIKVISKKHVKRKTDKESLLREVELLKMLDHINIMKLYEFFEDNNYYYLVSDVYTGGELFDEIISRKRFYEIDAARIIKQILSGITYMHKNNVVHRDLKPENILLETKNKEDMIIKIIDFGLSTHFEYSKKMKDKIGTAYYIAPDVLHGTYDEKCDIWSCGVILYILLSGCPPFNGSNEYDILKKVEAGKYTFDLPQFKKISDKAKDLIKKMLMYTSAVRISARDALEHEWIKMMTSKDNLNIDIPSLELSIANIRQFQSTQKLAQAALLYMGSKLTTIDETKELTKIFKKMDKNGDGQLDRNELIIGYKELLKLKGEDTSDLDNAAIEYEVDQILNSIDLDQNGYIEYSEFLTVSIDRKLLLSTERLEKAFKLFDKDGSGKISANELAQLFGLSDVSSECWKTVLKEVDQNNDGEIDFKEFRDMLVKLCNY

Values without a mark were called inactive. For some of these results: Measured potencies and affinities stand elsewhere. Activity calls are given as the source filed them. Unless noted, no rule for the calls is given here.

Chain of Plasmodium falciparum protein kinase 6 (PK6, PF3D7_1337100) (Q8IDW1 1-305): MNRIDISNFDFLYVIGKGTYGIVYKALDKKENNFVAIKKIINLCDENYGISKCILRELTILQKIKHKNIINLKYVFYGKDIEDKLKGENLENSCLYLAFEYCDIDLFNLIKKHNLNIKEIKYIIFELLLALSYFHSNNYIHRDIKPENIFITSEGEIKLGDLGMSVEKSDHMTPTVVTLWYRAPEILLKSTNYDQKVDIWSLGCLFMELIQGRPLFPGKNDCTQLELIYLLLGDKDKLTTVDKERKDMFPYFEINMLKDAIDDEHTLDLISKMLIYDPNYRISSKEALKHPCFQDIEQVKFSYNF
Chain of L-lactate dehydrogenase (Plasmodium falciparum (isolate CDC / Honduras)) (Q27743 whole entry, looked up): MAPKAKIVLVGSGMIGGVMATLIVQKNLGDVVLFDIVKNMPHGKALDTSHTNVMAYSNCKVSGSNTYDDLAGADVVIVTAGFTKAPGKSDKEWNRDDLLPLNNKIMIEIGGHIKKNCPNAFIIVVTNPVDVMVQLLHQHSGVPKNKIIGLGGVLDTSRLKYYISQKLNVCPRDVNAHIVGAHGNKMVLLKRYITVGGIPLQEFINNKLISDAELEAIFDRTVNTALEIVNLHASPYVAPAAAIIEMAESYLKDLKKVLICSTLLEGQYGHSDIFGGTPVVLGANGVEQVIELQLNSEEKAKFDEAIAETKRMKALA

As usually defined, the inhibition is the drop in the measured response relative to a control, in per cent. As to `COc1c(C2CCN(CCCCNC(=O)c3ccc(NC(=O)c4ccc(C#N)cc4)cc3)CC2)ccc2c1CCCC2`, the figures for the growth inhibition in experiment [1] and in experiment [4] were 100% (active) and 97% (active), respectively. For the same compound, the inhibition in experiment [2] was 81% (active); in experiment [3] it was 1%. Besides, the outcome in experiment [5], in experiment [6], in experiment [7] and in experiment [8] was inactive.
As for `O=C(N[C@@H](Cc1ccccc1)C(=O)NC1CCCc2ccccc21)c1ccc(O)c(-c2ccc(Cl)c(Cl)c2)c1` (stereo not given in full), the growth inhibition in experiment [1] was 99% (active); in experiment [4], 97% (active). The values for the inhibition in experiment [2] and in experiment [3] were -3% and -8%, respectively. The outcome in experiment [5], in experiment [6], in experiment [7] and in experiment [8] was inactive.
With `CN=C(N)c1ccc(NC(=O)Nc2ccc(C(N)=NC)cc2)cc1`, the results for the growth inhibition in experiment [1] and in experiment [4] were 71% (active) and 84% (active), respectively. Moreover, the inhibition in experiment [2] is -5%; in experiment [3] it was -2%. In addition, the result in experiment [5], in experiment [6], in experiment [7] and in experiment [8] was inactive.
For `Cc1sc(C)c(C(F)(F)F)c1CNCCCNc1cc(=O)c2ccccc2[nH]1`, the growth inhibition was 43% in experiment [1] and 96% (active) in experiment [4]. Moreover, the inhibition is -3% in experiment [2] and -1% in experiment [3]. Moreover, the outcome in experiment [5], in experiment [6], in experiment [7] and in experiment [8] was inactive.
For `CC(=O)N(C)c1cccc(CNc2cc(C)nc(Nc3ccc(C)cc3)n2)c1`, the growth inhibition in experiment [1] is 21%; in experiment [4], 97% (active). For the same compound, the inhibition in experiment [2] is 8%; in experiment [3], -9%. For the same compound, the result in experiment [5], in experiment [6], in experiment [7] and in experiment [8] was inactive.
With `CC(=O)C1=NN(c2ccc(Cl)cc2)C(c2cccs2)N1c1ccccc1` (stereo not given), the growth inhibition in experiment [1] was 70% (active); in experiment [4], 88% (active). The inhibition in experiment [2] was -3%; in experiment [3], 3%. The outcome in experiment [5], in experiment [6], in experiment [7] and in experiment [8] was inactive.
With `O=C(/C=C/c1ccc(F)cc1)NC1CCC(CCN2CCc3ccc(-n4cccn4)cc3CC2)CC1` (stereo not given), the growth inhibition in experiment [1] was 16%; in experiment [4], 89% (active). Besides, the inhibition was 23% in experiment [2] and 3% in experiment [3]. In addition, the result in experiment [5], in experiment [6], in experiment [7] and in experiment [8] was inactive.
Turning to `CCC1(C)N=C(N)N=C(N)N1c1ccc(Cl)cc1` (stereo not given), the values for the growth inhibition in experiment [1] and in experiment [4] were -1% and 95% (active), respectively. The figures for the inhibition in experiment [2] and in experiment [3] were 7% and -3%, respectively. The outcome in experiment [5], in experiment [6], in experiment [7] and in experiment [8] was inactive.
As for `Cc1nc(SCC(=O)N2CCCC2=O)c2c(C)c(C)sc2n1`, the growth inhibition in experiment [1] was 0%; in experiment [4], 96% (active). The inhibition was 45% in experiment [2] and 2% in experiment [3]. Also, the outcome in experiment [5], in experiment [6], in experiment [7] and in experiment [8] was inactive.
Turning to `Cc1ccc(Oc2ccc(CNc3nc(Nc4cccc(F)c4)nc(Nc4cccc(F)c4)n3)cc2)cc1`, the results for the growth inhibition in experiment [1] and in experiment [4] were -2% and 86% (active), respectively. Further, the values for the inhibition in experiment [2] and in experiment [3] were -5% and -2%, respectively. Besides, the outcome in experiment [5], in experiment [6], in experiment [7] and in experiment [8] was inactive.
On to `CC(C)c1ccc(CN2CCC(CNC(=O)c3cc(-c4cccc(Cl)c4)cs3)C2)cc1` (stereo not given), for which the growth inhibition in experiment [1] is 43%; in experiment [4], 99% (active). Also, the inhibition in experiment [2] was 42%; in experiment [3], 1%. The outcome in experiment [5], in experiment [6], in experiment [7] and in experiment [8] was inactive.
On to `Cc1cc(CNCCCCCNCc2ccc(Cl)cc2)ccc1O`, for which the results for the growth inhibition in experiment [1] and in experiment [4] were -1% and 98% (active), respectively. Moreover, the inhibition in experiment [2] was 12%; in experiment [3] it was -7%. The result in experiment [5], in experiment [6], in experiment [7] and in experiment [8] was inactive.
For the compound `COc1ccc2nc(-c3ccccc3)cc(NN=Cc3ccc([N+](=O)[O-])cc3)c2c1`, the growth inhibition is 100% (active) in experiment [1] and 102% (active) in experiment [4]. Also, the inhibition in experiment [2] was 89% (active); in experiment [3], 7%. Besides, the result in experiment [5], in experiment [6], in experiment [7] and in experiment [8] was inactive.
On to `COc1ccc2nccc(NN=Cc3cccnc3)c2c1`, for which the growth inhibition in experiment [1] was 84% (active); in experiment [4] it was 100% (active). Moreover, the inhibition in experiment [2] was -1%; in experiment [3] it was -6%. The outcome in experiment [5], in experiment [6], in experiment [7] and in experiment [8] was inactive.
`CNC(=O)c1cnc(Nc2ccc(N3CCOCC3)cc2)nc1Nc1cccc(OC)c1`: the growth inhibition in experiment [1] is 41%; in experiment [4], 96% (active). Moreover, the figures for the inhibition in experiment [2] and in experiment [3] were 2% and -2%, respectively. Also, the outcome in experiment [5], in experiment [6], in experiment [7] and in experiment [8] was inactive.
In the case of `CN(C)CCCNCc1ccc(-c2ccc(C(F)(F)F)cc2)cc1`, the growth inhibition in experiment [1] is 35%; in experiment [4], 96% (active). Moreover, the inhibition in experiment [2] was 30%; in experiment [3], -4%. For the same compound, the outcome in experiment [5], in experiment [6], in experiment [7] and in experiment [8] was inactive.
Take `C=C[C@H]1CN(CCCCCCC)CC[C@H]1CC(O)Cc1ccnc2cc(O)c(OC)cc12` (stereo not given in full): the values for the growth inhibition in experiment [1] and in experiment [4] were 59% (active) and 95% (active), respectively. The inhibition was 7% in experiment [2] and 1% in experiment [3]. Moreover, the outcome in experiment [5], in experiment [6], in experiment [7] and in experiment [8] was inactive.
Turning to `CCn1cc2c3c(cc(C(=O)N[C@@H](Cc4ccccc4)[C@H](O)CNCc4cccc(OC)c4)cc31)N(C)S(=O)(=O)CC2`, the growth inhibition in experiment [1] was 97% (active); in experiment [4], 99% (active). Also, the inhibition was -12% in experiment [2] and 0% in experiment [3]. For the same compound, the result in experiment [5], in experiment [6], in experiment [7] and in experiment [8] was inactive.
`O=C(NC1CCCCC1)N(Cc1ccc(-c2cccc(CNC3CCCC3)c2)cc1)C1CCN(Cc2ccccc2)CC1`: the results for the growth inhibition in experiment [1] and in experiment [4] were 59% (active) and 95% (active), respectively. For the same compound, the inhibition in experiment [2] is 52% (active); in experiment [3] it was 3%. In addition, the result in experiment [5], in experiment [6], in experiment [7] and in experiment [8] was inactive.
Consider `COc1ccc(Nc2nccc(NCCNC(=O)Nc3cc(C)ccc3C)n2)cc1`, for which the growth inhibition in experiment [1] is -3%; in experiment [4], 85% (active). Further, the inhibition is 10% in experiment [2] and 2% in experiment [3]. Also, the outcome in experiment [5], in experiment [6], in experiment [7] and in experiment [8] was inactive.

Source of the values: PubChem BioAssay.
